Screening results deposited in PubChem BioAssay by several laboratories.
Shn3 inh set2: Schnurri-3 reporter inhibition in Clone20 osteoblasts. Clone20 osteoblast Shn3 3'UTR firefly luciferase, 24 h. inhibition, % at 12.5 µM. 360,000 tested, 0.52% active;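 active means mean inhibition of at least 75% with every replicate also reaching 75%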
Jurkat NFkB inh: inhibitors of the PMA/ionomycin-induced NF-kB reporter in Jurkat cells; 330,000 tested, 0.53% active; PMA/ionomycin-induced NF-kB luciferase reporter, luminescence; inhibition, % at 4 µM; in the data active means inhibition above about 50%
LMP1 NFkB inh: inhibitors of Epstein-Barr LMP1-induced NF-kappaB reporter; LMP1-induced NF-kappaB luciferase reporter cells, luminescence; inhibition, % at 12.5 µM; 350,000 tested, 0.69% active; AID 504558; in the data active means inhibition above about 41%
MITF TRPM1 inh: inhibitors of MITF-driven TRPM1 promoter in melanoma cells | SK-MEL-5 TRPM1 promoter luciferase, 24 h | inhibition, % at 12.5 µM | 330,000 tested, 0.83% active;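 active means mean inhibition across replicates of 60% or more, whatever share of single replicates reaches that level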
Gli-Sufu antag: blocks Gli-Sufu signaling in a luciferase reporter | Sufu-KO-LIGHT fibroblasts, Gli luciferase reporter luminescence | inhibition, % at 5 µM | 340,000 tested, 0.74% active;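 active means inhibition above about 55%, limit read from the data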
697 NFkB inh: lowers PMA/ionomycin-induced NF-kB signal in 697 B cells | inhibition, % at 4 µM | AID 435022 | 697 B-cell NF-kB luciferase reporter, 16 h | 330,000 tested, 0.33% active; in the data active means inhibition above about 35%
Jurkat NFkB conf: lowers PMA/ionomycin-induced NF-kB signal in Jurkat cells; shares compounds with Jurkat NFkB inh; Jurkat NF-kB luciferase, 16 h; inhibition, % at 4 µM; 2,700 tested, 27% active; AID 435020;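 active means inhibition reaching about 45% at 4 µM in either replicate, limit read from the data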
Of the large screens only hits and unclear results are named; the others gave an inactive call (follow-up assays come after a bar, where shown). Shown are actives, neighbours in structure and some others; about 2.3% of the full set was active somewhere.

COc1ccc(-c2cn3cc(C)ccc3n2)cc1Br	none | Jurkat NFkB conf inactive
C=CCSc1nc2ccccc2n1C(=O)/C=C/c1cc(OC)c(OC)c(OC)c1	Shn3 inh set2 97, Jurkat NFkB inh 64, LMP1 NFkB inh 81, MITF TRPM1 inh 87 | Jurkat NFkB conf inactive
COC(=O)CSc1[nH]c(=O)cc(C)c1C#N	none
COc1cccc(/C=C/C(=O)Nc2ccc3c(c2)OCCO3)c1OC	none | Jurkat NFkB conf inactive
CCCc1cc(=O)[nH]c(SCC(=O)N(C)C2CCS(=O)(=O)C2)n1 (stereo not drawn)	none
CCOCCOC(=O)c1[nH]c2c(c1C)C(=O)CC(c1cccs1)C2 (stereo not drawn)	Jurkat NFkB inh 74.8 | Jurkat NFkB conf inactive
COc1ccc(C(CNC(=O)c2ccc(N3CCCC3=O)cc2)N(C)C)cc1 (stereo not drawn)	none
COc1ccc(-n2nnnc2-c2ccccc2)cc1	Jurkat NFkB inh 53 | Jurkat NFkB conf 58
CCOc1ccc(-c2ccc(SCC)nn2)cc1	none | Jurkat NFkB conf inactive
CCCOc1ccc(-c2nnc(-c3ccco3)o2)cc1	none
COc1ccccc1CNC(=O)c1csc(Cc2ccc(Cl)cc2)n1	Jurkat NFkB inh 71.0 (no result: Gli-Sufu antag) | Jurkat NFkB conf inactive
CCOC(=O)c1c[nH]c2nc(C)ccc2c1=O	none
Cn1nnc(-c2ccc(OCc3ccccc3F)cc2)n1	none | Jurkat NFkB conf inactive
COc1cc(OC)cc(-c2nc3ccccc3s2)c1	none
COc1ccc(/C=C2\SC(=S)N(CCCC(=O)Nc3cc(C)on3)C2=O)cc1OC	none
N#CC1=CC2CN(Cc3ccccc3)C1C1C(=O)N(c3ccccc3)C(=O)C21 (stereo not drawn)	none (no result: Jurkat NFkB inh, 697 NFkB inh)
CN(Cc1ccccc1)C(=C(Cl)Cl)/C(=C1/NCCN1C)[N+](=O)[O-]	none (no result: Gli-Sufu antag)
O=C(NCc1cccnc1)c1ccc(COc2ccccc2Br)o1	Jurkat NFkB inh 72 | Jurkat NFkB conf inactive
Cc1cccc(/C=N/Nc2nncc3ccccc23)c1	none | Jurkat NFkB conf inactive
O=C(Nc1ccncc1)C1CCCN(S(=O)(=O)c2cccc3cccnc23)C1 (stereo not drawn)	Jurkat NFkB inh 63 | Jurkat NFkB conf inactive
CC1CCCN(c2ncnc3c2cnn3-c2ccccc2)C1 (stereo not drawn)	none
O=C(c1ccc2nc[nH]c2c1)N1CCc2ccccc2C1	none
CN(C)c1ccc(C(=O)OCC(=O)c2cccs2)cc1	none | Jurkat NFkB conf inactive
N#CC1=C(N)OC2=C(CCc3ccccc32)C1c1ccccc1 (stereo not drawn)	Jurkat NFkB inh 76 | Jurkat NFkB conf inactive
O=C(N/N=C(\c1ccccc1)c1cccnc1)c1cccc(F)c1	Shn3 inh set2 95, Jurkat NFkB inh 52, LMP1 NFkB inh 46, MITF TRPM1 inh 90, Gli-Sufu antag 94 | Jurkat NFkB conf 55
COc1ccc(NC(=O)COc2ccccc2)c(OC)c1	none
COc1ccccc1C(=O)OCC(=O)NC(=O)NC1CCCCC1	none
CCC(C)n1c(SCC(=O)NCc2ccco2)nnc1-c1cccc(S(=O)(=O)N2CCOCC2)c1 (stereo not drawn)	none
CNC[C@@H](Cc1ccccc1)NC[C@@H](CC1CCCCC1)NCCCc1ccccc1	Jurkat NFkB inh 91, MITF TRPM1 inh 98 | Jurkat NFkB conf inactive
COC(=O)C1C(=O)c2c([nH]c(C(=O)OC3CCCC3C)c2C)CC1C (stereo not drawn)	none | Jurkat NFkB conf inactive
COc1cc(-c2noc(C)c2-c2ccc3[nH]ccc3c2)cc(OC)c1OC	Jurkat NFkB inh 65 | Jurkat NFkB conf 51
Cn1ccnc1/C(=N\NC(=O)c1ccccc1)c1cccc([N+](=O)[O-])c1	none
NC(N)=N/N=C/c1ccc(OCc2ccccc2Cl)cc1	Jurkat NFkB inh 63.3 | Jurkat NFkB conf inactive
O=c1c2ccccc2oc2cc(NCCCN3CCOCC3)ccc12	none | Jurkat NFkB conf inactive
COc1ccc(C)cc1NC(=O)CSc1ccc(-c2sc(C)nc2C)nn1	Jurkat NFkB inh 51.2 | Jurkat NFkB conf inactive
